Screens as filed in PubChem BioAssay.
A selection: hits, their analogues and other compounds. The true share with any hit is near 3.2%.
GLP1R cytotox = cytotoxicity in counter-screen for GLP-1R inverse agonists. 0.13% of 410,000 active. Potency, µM (series often up to 38.3 µM), without a hit: top-dose activity change, negative = inhibition, most hits filed as inhibitors. HEK293 cAMP-luciferase reporter cells, luminescence, 24 h;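 further: loss of luciferase light is scored as toxicity; on the % scale 0 is the no-effect control and ±100 the full control effect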
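Step one: seed cells (200 cells/uL, DMEM with 10% Nu serum, 1% pen-strep). Step two: 12-hour incubation at 37 deg C. Step three: pin 23 nL compound, incubate 24 hr. Step four: add luciferase reagent, read luminescence 12 min later.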
GLP-1R inv ag = GLP-1 receptor (human) inverse agonism; Potency, µM (highest dose often 38.3 µM), for inactives: at the top dose activity change, negative = inhibition, hits mostly inhibitors; P43220; HEK293 GLP-1R CRE-luciferase, luminescence, 24 h; GLP-1R form is constitutively active; 1.6% of 410,000 active; further: on the % scale 0 is the no-effect control and ±100 the full control effect; nearly all actives have a fitted effect of over 55% in size
Target sequence (P43220 whole entry, looked up): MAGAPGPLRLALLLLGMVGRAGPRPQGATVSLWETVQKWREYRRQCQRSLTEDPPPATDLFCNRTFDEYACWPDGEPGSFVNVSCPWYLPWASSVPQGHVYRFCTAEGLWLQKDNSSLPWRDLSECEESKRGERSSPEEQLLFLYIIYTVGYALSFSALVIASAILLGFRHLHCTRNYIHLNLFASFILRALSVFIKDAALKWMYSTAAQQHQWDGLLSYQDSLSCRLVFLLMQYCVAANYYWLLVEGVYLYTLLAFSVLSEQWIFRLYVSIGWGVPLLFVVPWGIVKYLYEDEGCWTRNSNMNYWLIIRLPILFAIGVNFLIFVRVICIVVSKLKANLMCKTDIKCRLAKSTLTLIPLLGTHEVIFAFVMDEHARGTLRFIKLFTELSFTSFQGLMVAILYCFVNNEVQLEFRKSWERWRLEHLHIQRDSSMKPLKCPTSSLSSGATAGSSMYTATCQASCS
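Seeding at 200 cells/uL, 12 h culture, 24 hr compound treatment, then luciferase reagent and a luminescence read; cells are HEK293 stably expressing a constitutively active GLP-1R plus cAMP-responsive luciferase.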
ClpP mod = qHTS Assay for Activators of ClpP; Potency, µM (top dose mostly 57.5 µM), without a hit: at the highest dose activity change, negative = active; AID 651965, 2013; ATP-dependent Clp protease proteolytic subunit (Bacillus subtilis (strain 168)), P80244; 1.9% of 340,000 active; purified B. subtilis ClpP, FRET peptide cleavage, 20 min; active means well fitted falling curve with a large enough effect; inconclusive means small, poorly fitted or top-dose-only effect; inactive means no such curve, though single readings can be large or run the other way; further: the source files actives as falling curves though it sought activators and does not explain the sign; nearly all actives have a fitted effect of over 65% in size
Target sequence (P80244 whole entry, looked up): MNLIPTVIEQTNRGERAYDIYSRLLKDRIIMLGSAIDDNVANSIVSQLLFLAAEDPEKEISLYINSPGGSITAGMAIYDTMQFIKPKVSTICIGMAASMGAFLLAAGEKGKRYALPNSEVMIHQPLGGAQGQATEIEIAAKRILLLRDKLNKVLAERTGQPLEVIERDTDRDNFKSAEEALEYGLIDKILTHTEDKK
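ClpP 10 microg/mL final, pH 8 Tris/KCl buffer with BSA, glycerol, Tween-20; compound pinned in; FRET-FV substrate; RT 20 min; Ex320/Em430; ΔFRET vs ADEP 5.8 microM, DMSO, no enzyme.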
GLP-1R agonist = agonists of human GLP-1 receptor; P43220; HEK293 GLP-1R CRE-luciferase, luminescence, 4-6 h; cells express a hypersensitive GLP-1R form; Potency, µM (series often up to 45.6 µM), inactives show top-dose activation, most hits filed as activators; 0.007% of 380,000 active; AID 624172; further: % of control where 0% means no effect
The depositor's hits bear a star; [ ] = remark or other dose. Unless noted, the call rests on the fitted dose curve; in most records, active means well fitted curve in the direction sought with a large enough effect; inconclusive means small, poorly fitted or top-dose-only effect, or another doubt; inactive means no such curve, though single readings can be large; an effect the other way counts as inactive or inconclusive. Potency means the concentration at half of the fitted maximal effect.

`Cc1ccc(-n2c(=O)c3c4c(sc3n(CC(=O)Nc3cccc(Cl)c3)c2=O)CCCCC4)cc1C` gave GLP1R cytotox 1%, GLP-1R inv ag 1%, ClpP mod -3% and GLP-1R agonist -3%.
COc1ccccc1N=CC=C1OC(C)(C)C(C)(C)O1 was read as GLP1R cytotox 16%, GLP-1R inv ag 2.2µM* and GLP-1R agonist 0%.
CCC1(c2ccccc2)SCC(c2ccccc2)=NC1=O (centres undefined) was read as GLP1R cytotox -8%, GLP-1R inv ag 3.2µM* and GLP-1R agonist 9%.
For COC(=O)c1cc(C(=O)N2CCN(c3ncccn3)CC2)cc([N+](=O)[O-])c1 the results were GLP1R cytotox -5%, GLP-1R inv ag 0% and GLP-1R agonist 7%.
Screening Cc1cccc(C)c1NC(=S)Nc1ccccc1C(=O)NCc1ccco1 returned GLP1R cytotox -7%, GLP-1R inv ag 0%, ClpP mod 25µM* and GLP-1R agonist 0%.
`N#Cc1c(C(F)(F)F)cc(-c2ccccc2Cl)[nH]c1=O` gave GLP1R cytotox -2%, GLP-1R inv ag 0%, ClpP mod 3.5µM* and GLP-1R agonist 0%.
`NC(=S)N=Nc1c(O)n(CCCl)c2ccccc12` gave GLP1R cytotox inconclusive, GLP-1R inv ag 2.8µM* and GLP-1R agonist 23%.
For Cc1c(-c2nc3ccccc3[nH]2)cnn1C the results were GLP1R cytotox 0%, GLP-1R inv ag 12%, ClpP mod -2% and GLP-1R agonist -3%.
Cc1cn2c(=O)c(S(=O)(=O)NCc3ccccc3Cl)c(C)nc2s1 was read as GLP1R cytotox -1%, GLP-1R inv ag 30% and ClpP mod 16µM*.
Cc1nc(-n2nc(C)c(CCC(C)C)c2C)sc1C(=O)Nc1cccc(Cl)c1C was read as GLP1R cytotox 12%, GLP-1R inv ag 16% and ClpP mod -12%.
CCOc1ccccc1N(CC(=O)NC(C)(C)C)C(=O)c1ccc(CN2CCOCC2)o1 was read as GLP1R cytotox -11%, GLP-1R inv ag 4%, ClpP mod 0% and GLP-1R agonist -10%.
Cc1[nH]n2c(=O)cc(C(C)(C)C)nc2c1-c1ccccc1 was read as GLP1R cytotox inconclusive, GLP-1R inv ag 3.5µM*, ClpP mod 3% and GLP-1R agonist -12%.
O=C(c1ccc(-c2ccccc2)cc1)N1CCN(c2ccccc2)CC1 was read as GLP1R cytotox -15%, GLP-1R inv ag 22%, ClpP mod 0% and GLP-1R agonist 8%.
Screening COc1cc(OC)nc(Oc2ccccc2C(=O)Oc2ccc(Cl)cc2)n1 returned GLP1R cytotox -21%, GLP-1R inv ag 3.2µM*, ClpP mod 0% and GLP-1R agonist 18%.
COc1ccc2c(C(=S)N(C)CC(=O)O)cccc2c1C(F)(F)F was read as GLP-1R agonist -4%.
For CCN(CC)CCCNC(=O)CN1C(=O)COc2ccc(S(=O)(=O)N3CCC(C)CC3)cc21 the results were GLP1R cytotox 2%, GLP-1R inv ag 4%, ClpP mod 1% and GLP-1R agonist -3%.
For CCOC(=O)c1c(NC(=O)c2cc(C)on2)sc(C)c1C the results were GLP1R cytotox 0%, GLP-1R inv ag 12% and ClpP mod 2%.
CC(=NCCc1c(C)[nH]c2ccc(C)cc12)C1=C(O)CC(c2ccccc2)CC1=O (centres undefined) was read as GLP1R cytotox inconclusive, GLP-1R inv ag 3.5µM*, ClpP mod 2% and GLP-1R agonist 5%.
`COc1ccc(N2CCN(CC(=O)Nc3ccc(C)cc3)CC2)cc1` gave GLP1R cytotox 0%, GLP-1R inv ag inconclusive, ClpP mod -5% and GLP-1R agonist 9%.
CC[C@H](c1ccccc1)c1noc(CCN(CC)CC)n1 was read as GLP-1R agonist 6%.
For Fc1ccccc1N=C1NN=C(c2ccccc2)CS1 the results were GLP1R cytotox -1%[0.307 µM], GLP-1R inv ag -17%[0.307 µM], ClpP mod 10µM* and GLP-1R agonist -4%.
For O=C(CCSCc1cccc(Cl)c1)NCCC1=CCCCC1 the results were GLP1R cytotox -6%, GLP-1R inv ag 10µM*, ClpP mod 1% and GLP-1R agonist 3%.
For Cc1cccc(N2C(=O)CS(=O)(=O)C23C(=O)N(Cc2c(F)cccc2Cl)c2ccccc23)c1 (centres undefined) the results were GLP1R cytotox -2%, GLP-1R inv ag -9%, ClpP mod 1% and GLP-1R agonist 27%.
`CCOc1ccc(-c2cc(NC(=O)Nc3cccc(C(C)=O)c3)c(C(=O)OC)s2)cc1` gave GLP1R cytotox -6%, GLP-1R inv ag 32% and ClpP mod -15%.
O=C(NCCc1csc(-c2ccc(Cl)cc2)n1)c1cccs1 was read as GLP1R cytotox -8%, GLP-1R inv ag inconclusive and ClpP mod -23%.
Cc1ccc(CCNS(=O)(=O)c2ccc3c(c2)CC(C)N3C(=O)C2CCC2)cc1 (centres undefined) was read as GLP1R cytotox 1%, GLP-1R inv ag inconclusive and ClpP mod 0%.
For COc1ccc(-c2nc(SCC(=O)NC3CCCC3)c(-c3ccc(F)cc3)[nH]2)cc1 the results were GLP1R cytotox -14%, GLP-1R inv ag inconclusive and ClpP mod -14%.
Screening O=C(c1ccco1)N(CCC(c1ccccc1)c1ccco1)Cc1ccc(F)cc1 (centres undefined) returned GLP1R cytotox 8%, GLP-1R inv ag 0%, ClpP mod -2% and GLP-1R agonist inconclusive.
CC1Cc2cc(S(=O)(=O)CCC(=O)Nc3ccc(Cl)cc3F)ccc2N1C(=O)C1CC1 (centres undefined) was read as GLP1R cytotox -5%, GLP-1R inv ag -15% and ClpP mod 0%.
For Cc1ccccc1-c1cc(C(=O)NCc2ccc(OC(F)(F)F)cc2)n(CC2CC(c3cccnc3)=NO2)n1 (centres undefined) the results were GLP1R cytotox 0%, GLP-1R inv ag 22µM*, ClpP mod -4% and GLP-1R agonist 2%.
Screening O=C1CCC[C@@H]2C[C@@]3(C[C@@H]4CCN1[C@H]24)Nc1cc(Cl)c(Cl)cc1NC3=NCc1ccccc1 returned GLP1R cytotox -28%, GLP-1R inv ag 10µM*, ClpP mod -2% and GLP-1R agonist 1%.
Screening Cc1cc(C(=O)NNc2ccc(F)cc2F)no1 returned GLP1R cytotox inconclusive, GLP-1R inv ag 2.8µM* and GLP-1R agonist 0%.
Screening COc1cccc(-n2ccn(CC(=O)Nc3ccccc3F)c(=O)c2=O)c1 returned GLP1R cytotox -12%, GLP-1R inv ag -25% and ClpP mod 2%.
`COc1ccc(N2CCN(C(=O)c3ccc4nc(N5CCC(C)CC5)sc4c3)CC2)cc1` gave GLP1R cytotox -4%, GLP-1R inv ag 2% and ClpP mod 1%.
